Compounds without any hit were thinned out: in the full panel of roughly 83,000, 20% have a hit.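 96-well plates, one dose, 48 hours. Percent growth reported; active if below 10.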 Unmarked numbers belong to inactive results. Activity calls are given as the source filed them.
What was measured:
Assay in all cases: NCI-60 one-dose screen, 48 h (100 = growth as untreated, 0 = no growth, -100 = all killed)
Settings in all cases: 10 µM unless noted
BT-549 breast = system: BT-549 breast
MDA-MB-435 melanoma = system: MDA-MB-435 melanoma
SW-620 colon = system: SW-620 colon
MCF7 breast = system: MCF7 breast
HCT-116 colon = system: HCT-116 colon
HCC-2998 colon = system: HCC-2998 colon
KM12 colon = system: KM12 colon

Compound	growth (BT-549 breast)	growth (MDA-MB-435 melanoma)	growth (SW-620 colon)	growth (MCF7 breast)	growth (HCT-116 colon)	growth (HCC-2998 colon)	growth (KM12 colon)
O=C1CS/C(=N/c2nnc(-c3ccc(O)cc3)s2)N1	100%	103%	107%	89.3%	99.8%	102%	100%
CCOc1ccc(C2N(c3cc(OC)c(OC)c(OC)c3)C(=O)C2(F)F)cc1 (configuration not stated)	44.2%	16.8%	25.5%	17.2%	8.92% (active)	81.7%	28%
O=C1CC23OC4ON=C(Br)C4C2C(O)c2ccccc2N13 (configuration not stated)	105%	111%	101%	88.5%	94.5%	103%	100%
Cc1cc(C)c2nc(Nc3nc(C)c(C)c(=O)[nH]3)nc(C)c2c1	9.69% (active)	15.7%	9.96% (active)	3.09% (active)	3.76% (active)	21.9%	11.3%
O=S(=O)(Nc1nccs1)c1ccc(Nc2nc(-c3ccncc3)cs2)cc1	125%	112%	98.1%	94.3%	93.8%	120%	105%
COC(=O)[C@]1(C)CCC[C@]2(C)[C@H]3C[C@H]4C(C(C)C)=C[C@]3(CC[C@H]21)[C@@H]1C(=O)N(CCC#N)C(=O)[C@@H]14	59.5%	86.5%	89.9%	72.2%	70.8%	94.1%	82.7%
COc1cc(NC(=O)Nc2cnc(Nc3ccc(N4CCOCC4)cc3)nc2Oc2ccc(F)cc2)cc(OC)c1	98.2%	88.3%	82.7%	91%	6.9% (active)	101%	92.4%
Cn1c2c(c3ccc(-c4ccn[nH]4)cc3c1=O)C(=O)c1ccccc1-2	50.5%	77.6%	31.1%	9.04% (active)	21.9%	79.8%	15.7%
Cc1cc(C)cc(Nc2nccc(-c3c(-c4ccc(F)cc4)ncn3C3CCNCC3)n2)c1	17.7%	-78.8% (active)	-28% (active)	-8.14% (active)	-98.8% (active)	-60.2% (active)	11.8%
C=C1C(=O)O[C@H]2[C@H]1CC/C(COC(=O)CCCCCCC(=O)OC/C1=C/CC[C@@]3(C)O[C@H]3[C@H]3OC(=O)C(=C)[C@@H]3CC1)=C\CC[C@@]1(C)O[C@@H]21	49.4%	40.4%	14.8%	14.8%	-40.6% (active)	89.3%	61.5%
COc1ccc(-c2nnc(N3CCN(C(=O)CN4CCN(c5ccccc5)CC4)CC3)nc2-c2ccc(OC)cc2)cc1	-16.1% (active)	22.7%	35.7%	11.7%	8.34% (active)	22.2%	16.8%
Cc1nc(C)c(C)nc1C	110%	108%	103%	101%	98.4%	95.6%	105%
O=c1c2ccccc2oc2ccc(OCCCCCN3CCCCCC3)cc12	78.5%	73.8%	77.7%	68.2%	58.4%	84.6%	68.6%
COc1ccc(/C(=N\O)c2cc(C)c(OC)c(C)c2)cc1O	19.3%	-23.8% (active)	31%	19.1%	6.63% (active)	26.2%	14.8%
OCCNc1nc(NCCO)nc(Nc2ccc(C3=NN(c4ccc(Cl)cc4)C(c4ccc(Cl)cc4)C3)cc2)n1 (configuration not stated)	77.1%	58.1%	71.1%	20.4%	48.6%	56.8%	49.8%
C=C(C)[C@@H]1CC[C@]2(C(=O)OCCOCCOCC[P+](c3ccccc3)(c3ccccc3)c3ccccc3)CC[C@]3(C)[C@H](CC[C@@H]4[C@@]5(C)CC[C@H](C)C(C)(C)[C@@H]5CC[C@]43C)[C@@H]12	-93% (active)	-93.7% (active)	-83.5% (active)	-77% (active)	-88.4% (active)	-85.5% (active)	-81.3% (active)
COc1cc2c(cc1OCCCOc1cc3c(cc1OC)C(=O)N1CC(F)(F)C[C@H]1C=N3)N=C[C@@H]1CC(F)(F)CN1C2=O	-38.5% (active)	-11.8% (active)	1.84% (active)	13.8%	4.77% (active)	-7.61% (active)	-18.5% (active)
C=C(C)[C@@H]1CC[C@]2(C(=O)O)CC[C@]3(C)[C@H](CC[C@@H]4[C@@]5(C)C[C@@H](CC#Cc6ccc(Cl)cc6)C(=O)C(C)(C)[C@@H]5CC[C@]43C)[C@@H]12	46.5%	46.6%	41.3%	36.3%	22%	50.3%	26.3%
C#CCOC(=O)[C@]1(C)CCC[C@]2(C)[C@H]3C[C@H]4C(C(C)C)=C[C@]3(CC[C@H]21)[C@@H]1C(=O)CCC(=O)[C@@H]14	91.7%	97.7%	86.9%	83.2%	77.8%	102%	87%
CO[C@@]12C=C[C@@]34CCC(=O)N3c3ccccc3[C@@H](O1)C4C2	105%	104%	101%	97.9%	102%	106%	105%
COc1ccc(-c2cc(C(=O)N3N=C(c4ccc(N)cc4)CC3c3ccc(OC)cc3)c3cc(OC)ccc3n2)cc1 (configuration not stated)	66.4%	3.45% (active)	30.1%	14.2%	7.78% (active)	91.6%	22.5%
COc1cccc(NC(=O)Nc2ccc(Nc3ncnc4[nH]c(C)c(C)c34)cc2)c1	97.7%	102%	110%	91.1%	116%	115%	70.6%
c1cc(CNC23CC4CC(CC(C4)C2)C3)cc(C[N+](Cc2cccc(CNC34CC5CC(CC(C5)C3)C4)c2)(Cc2cccc(CNC34CC5CC(CC(C5)C3)C4)c2)Cc2cccc(CNC34CC5CC(CC(C5)C3)C4)c2)c1 (configuration not stated)	24.5% [42 µM]	11.3% [42 µM]	20.6% [42 µM]	2.14% [42 µM] (active)	-3.55% [42 µM] (active)	34.3% [42 µM]	25.8% [42 µM]
CCOC(=O)c1c(C)nc2c(c1N)/C(=C/c1cccs1)C(=O)N2Cc1ccccc1	73.6%	88.9%	58%	8.22% (active)	34.9%	96%	40.5%
C=C1C(=O)O[C@H]2[C@H]1CC/C(C=Nc1c(N)cc(F)cc1Br)=C\CC[C@@]1(C)O[C@@H]21	84.8%	83.2%	26.5%	24.4%	48.2%	109%	98.8%
COc1ccc2oc(=O)cc(-c3nc4ccc(N)cc4[nH]3)c2c1	77.1%	106%	103%	77.2%	88.6%	97.9%	87.7%
